Data taken from the supplement of paper PMC6089552.
The whole screen tested about 3,200 compounds, of which about 300 (9.4%) showed activity. Only a selection was taken, and actives are over-represented in it overall.

Test system: A673/TR/shEF
Assay: cell viability (LOESS-normalised, relative to median of negative controls) (log2 ratio); higher = more viable cells (less compound effect), active = hit call of the paper (over 3 MAD below the median)
Settings: treatment time: 72 h
Summary of the method: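 Viability of A673/TR/shEF Ewing sarcoma cells was determined by CellTiter-Glo luminescence. The cells, at 1,500 per well in 384-well plates, were grown with or without doxycycline from 24 h before compound addition to switch on EWS-FLI1 shRNA knockdown, then exposed for three days to library compounds at two or more concentrations or to DMSO controls. Signals were LOESS-corrected plate by plate, normalised to the negative-control median and log2-transformed.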

[1] = 0.25 µM, library screen: screen1, EWS-FLI1 expression: high (no doxycycline)
[2] = 0.25 µM, library screen: screen1, EWS-FLI1 expression: low (doxycycline-induced shRNA knockdown)
[3] = 2.5 µM, library screen: screen1, EWS-FLI1 expression: high (no doxycycline)
[4] = 2.5 µM, library screen: screen1, EWS-FLI1 expression: low (doxycycline-induced shRNA knockdown)
[5] = 0.103 µM, library screen: screen3, EWS-FLI1 expression: high (no doxycycline)
[6] = 0.103 µM, library screen: screen3, EWS-FLI1 expression: low (doxycycline-induced shRNA knockdown)
[7] = 0.308 µM, library screen: screen3, EWS-FLI1 expression: high (no doxycycline)
[8] = 0.308 µM, library screen: screen3, EWS-FLI1 expression: low (doxycycline-induced shRNA knockdown)
[9] = 0.926 µM, library screen: screen3, EWS-FLI1 expression: high (no doxycycline)
[10] = 0.926 µM, library screen: screen3, EWS-FLI1 expression: low (doxycycline-induced shRNA knockdown)
[11] = 2.8 µM, library screen: screen3, EWS-FLI1 expression: high (no doxycycline)
[12] = 2.8 µM, library screen: screen3, EWS-FLI1 expression: low (doxycycline-induced shRNA knockdown)
[13] = 8.3 µM, library screen: screen3, EWS-FLI1 expression: high (no doxycycline)
[14] = 8.3 µM, library screen: screen3, EWS-FLI1 expression: low (doxycycline-induced shRNA knockdown)
[15] = 25 µM, library screen: screen3, EWS-FLI1 expression: high (no doxycycline)
[16] = 25 µM, library screen: screen3, EWS-FLI1 expression: low (doxycycline-induced shRNA knockdown)
[17] = 0.25 µM, library screen: screen2, EWS-FLI1 expression: high (no doxycycline)
[18] = 0.25 µM, library screen: screen2, EWS-FLI1 expression: low (doxycycline-induced shRNA knockdown)
[19] = 2.5 µM, library screen: screen2, EWS-FLI1 expression: high (no doxycycline)
[20] = 2.5 µM, library screen: screen2, EWS-FLI1 expression: low (doxycycline-induced shRNA knockdown)
[21] = 0.025 µM, library screen: screen1, EWS-FLI1 expression: high (no doxycycline)
[22] = 0.025 µM, library screen: screen1, EWS-FLI1 expression: low (doxycycline-induced shRNA knockdown)
[23] = 25 µM, library screen: screen1, EWS-FLI1 expression: high (no doxycycline)
[24] = 25 µM, library screen: screen1, EWS-FLI1 expression: low (doxycycline-induced shRNA knockdown)

Measured: cell viability (log2)

NS(=O)(=O)c1ccc(-c2ccc(/C=C3/SC(=S)N(C4CCCCC4)C3=O)o2)cc1
inactive: [1] 0.109 | [2] 0.0623 | [3] 0.167 | [4] -0.0331

CC(=O)O[C@@]12CO[C@@H]1C[C@H](O)[C@@]1(C)C(=O)[C@H](O)C3=C(C)[C@@H](OC(=O)[C@H](O)[C@@H](NC(=O)OC(C)(C)C)c4ccccc4)C[C@@](O)([C@@H](OC(=O)c4ccccc4)[C@H]21)C3(C)C
active: [5] -2.68 | [6] -0.934 | [7] -2.8 | [8] -1.01 | [9] -2.92 | [10] -1.04 | [11] -2.83 | [12] -1.04 | [13] -2.98 | [14] -1.06 | [15] -2.84 | [16] -1.01

CC(=O)O[C@H]1C(=O)[C@@]2(C)[C@H]([C@H](OC(=O)c3ccccc3)[C@]3(O)C[C@H](OC(=O)[C@H](O)[C@@H](NC(=O)c4ccccc4)c4ccccc4)C(C)=C1C3(C)C)[C@]1(OC(C)=O)CO[C@@H]1C[C@@H]2O
active: [5] -2.57 | [6] -0.853 | [1] -3.63 | [2] -1.46 | [17] -2.49 | [18] -0.868 | [7] -2.24 | [8] -0.787 | [9] -2.68 | [10] -0.947 | [3] -4.22 | [4] -1.51 | [19] -2.93 | [20] -1 | [11] -2.59 | [12] -1.11 | [13] -2.75 | [14] -1.03 | [15] -2.68 | [16] -1.1

[Na+].[Na+].[Na+].[O]=[V]([O-])([O-])[O-]
inactive: [5] 0.0642 | [6] 0.11 | [7] -0.00412 | [8] 0.0414 | [9] 0.0791 | [10] 0.0822 | [11] 0.0816 | [12] 0.153 | [13] 0.102 | [14] 0.022 | [15] 0.0273 | [16] 0.0301

O=C(Nc1ccncc1)c1cc(-c2ccccc2)nc2ccccc12
inactive: [1] 0.0994 | [2] 0.0756 | [3] 0.0606 | [4] -0.00485

COC(=O)C[C@H]1C(C)(C)C(OC)=C2CC3=C4CC(=O)O[C@@H](c5ccoc5)[C@]4(C)CCC3[C@@]1(C)C2=O (some centres not stated)
inactive: [1] 0.0817 | [2] 0.1 | [3] 0.101 | [4] 0.109

Nc1ncnc2c1nc(Br)n2C1OC2COP(=O)(O)OC2C1O (configuration not stated)
inactive: [17] 0.279 | [18] 0.0361 | [19] 0.103 | [20] 0.0822

CC1=C(/C=C/C(C)=C/C=C/C(C)=C/C=C/C=C(C)/C=C/C=C(C)/C=C/[C@@]23O[C@]2(C)C[C@@H](O)CC3(C)C)C(C)(C)C[C@H](O)C1
inactive: [1] 0.0858 | [2] 0.0984 | [3] 0.143 | [4] 0.132

COc1ccc2c(c1)[C@@]1(C)CCC(=O)C[C@@H]1CC2
inactive: [1] 0.0574 | [2] 0.0238 | [3] 0.0895 | [4] 0.0859

CC(C)c1ccc2c(c1)CCC1C(C)(CN)CCCC21C (configuration not stated)
inactive: [1] 0.0133 | [2] -0.0819 | [3] 0.122 | [4] 0.00337

Fc1cccc(CN(C2=NCCN2)c2c(Cl)cccc2Cl)c1
inactive: [17] 0.243 | [18] 0.118 | [19] 0.138 | [20] 0.0968

CC(=O)/C=C/C1C(C)(O)CCC2C(C)(C)CCCC21C (configuration not stated)
inactive: [1] 0.0886 | [2] 0.136 | [3] 0.148 | [4] 0.139

Cc1nc(Nc2ncc(C(=O)Nc3c(C)cccc3Cl)s2)cc(N2CCN(CCO)CC2)n1
inactive: [5] -0.00181 | [6] -0.0394 | [7] -0.125 | [8] -0.364
active: [9] -0.395 | [10] -0.907 | [11] -0.393 | [12] -1.27 | [13] -0.457 | [14] -1.34 | [15] -0.706 | [16] -1.33

COc1cccc(C(=O)NCCN2CCN(c3ccc(Cl)cc3)CC2)c1
inactive: [17] 0.184 | [18] 0.2 | [19] 0.0849 | [20] 0.0867

O=C(O)c1cn(-c2ccccc2)nc1-c1ccc(F)cc1
inactive: [1] 0.0839 | [2] -0.00121 | [3] 0.0458 | [4] -0.135

NCCNS(=O)(=O)c1cccc2cnccc12
active: [3] -0.101
inactive: [21] 0.261 | [22] -0.0195 | [1] 0.263 | [2] -0.0436 | [17] 0.125 | [18] 0.144 | [4] 0.0153 | [19] 0.077 | [20] 0.0865 | [23] -0.0355 | [24] 0.14

NC(N)=NCCNS(=O)(=O)c1cccc2cnccc12
active: [3] -0.325 | [23] -0.105
inactive: [21] 0.216 | [22] 0.0306 | [1] 0.259 | [2] 0.000334 | [17] 0.159 | [18] 0.0697 | [4] 0.117 | [19] 0.11 | [20] 0.0282 | [24] 0.0777

O=S(=O)(NCCNC/C=C/c1ccc(Br)cc1)c1cccc2cnccc12
inactive: [21] 0.026 | [22] 0.000211 | [1] 0.096 | [2] 0.0474 | [17] 0.108 | [18] 0.000615 | [3] 0.0846 | [4] -0.0121 | [19] 0.194 | [20] 0.0705 | [23] 0.00409 | [24] 0.217

CNCCNS(=O)(=O)c1cccc2cnccc12
inactive: [21] 0.0336 | [22] 0.0964 | [1] 0.0201 | [2] 0.0846 | [17] 0.191 | [18] 0.0995 | [3] -0.0144 | [4] 0.076 | [19] 0.114 | [20] 0.037 | [23] -0.0615 | [24] -0.521

C[C@@H]1CC[C@@]2(OC1)O[C@H]1C[C@H]3[C@@H]4CC[C@@H]5C[C@@H](O)CC[C@]5(C)[C@H]4CC[C@]3(C)[C@H]1[C@@H]2C
inactive: [1] 0.0641 | [2] 0.0518 | [3] 0.077 | [4] 0.0287
